Test results from PubChem BioAssay AID1745845 (National Center for Advancing Translational Sciences (NCATS), 2022).
Among all 360,000 compounds or so, about 2,600 (0.72%) were called active. Not shown: some 5% with an inconclusive outcome. Calls follow the shape of the dose curve; as a rule, active = well fitted inhibition curve with a large enough effect; inconclusive = small, poorly fitted or top-dose-only effect; inactive = no such curve, though single readings can be large or run the other way. Only a selection was taken, and actives are over-represented in it overall.

Assay: Primary qHTS for Inhibitors of ATXN expression; also: nearly all actives have a fitted effect of over 55% in size
Details: HEK-293 ATXN2-luciferase reporter, luminescence, 24 h; series mostly up to 57 µM; activity change, negative = inhibition: at the top concentration
Summary of the method: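 ATXN2-luciferase reporter cells (luciferase flanked by upstream and downstream ATXN2 gene portions) were treated 24 h at 37 °C with compounds at up to 57 uM. SteadyGlo luminescence gave expression; GF-AFC fluorescence gave viability.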
% is scaled to controls: 0 for no effect and ±100 for the full control effect; potency is read from the fitted curve at half-maximal effect.

Row | Structure (SMILES) | activity change, negative = inhibition | Potency
1 | CCOC(=O)c1c(C)oc2nc(C)nc(Nc3ccc(CC)cc3)c12 | 12.1% (inactive) | 
2 | COC(CCN(C)C)(c1ccccc1)c1ccccc1 | 6.23% (inactive) | 
3 | Cc1cc(C)n(-c2nnc(N3CCN(c4ccccc4)CC3)nn2)n1 | 6.31% (inactive) | 
4 | COc1ccc(CN2C(=O)CC(Cc3ccc(C)cc3)C2=O)cc1OC (stereo not drawn) | 4.42% (inactive) | 
5 | CCCN1CCN(CCCNC(=O)Cn2nc(CC)n3c(cc4occc43)c2=O)CC1 | 32.1% (inactive) | 
6 | CCOC(=O)N1CCN([N+]([O-])=NOc2ccc([N+](=O)[O-])cc2[N+](=O)[O-])CC1 | 16.8% (inactive) | 
7 | O=C(Nc1nc2ccc([N+](=O)[O-])cc2s1)c1ccc(S(=O)(=O)N2CCCc3ccccc32)cc1 |  | 13.4 µM (active)
8 | C[C@@H]1CCC[C@H](C)N1CCCC(O)(c1ccccc1)c1ccccn1 (stereo partly drawn) | -0.369% (inactive) | 
9 | O=C1NC[C@H](Cc2ccc(O)cc2)N(C[C@@H]2CCCN2C[C@H](Cc2ccccc2)N2C[C@H](Cc3ccccc3)N(CC3CCCCC3)C(=O)C2=O)C1=O | -3.12% (inactive) | 
10 | NC(=O)CSc1oc(-c2cccs2)nc1S(=O)(=O)c1ccccc1 | 4.16% (inactive) | 
11 | O=C1c2c(O)cccc2[C@@H]([C@@H]2O[C@H](CO)[C@@H](O)[C@H](O)[C@H]2O)c2cc(CO)cc(O)c21 | 10.2% (inactive) | 
12 | Cc1cccc(N2CCN(C(=O)c3ccc4c(c3)CCN4S(=O)(=O)c3ccccc3)CC2)c1C | -26.9% (inactive) | 
13 | CN(C)CCNC(=O)Nc1cccc(Cl)c1Cl | 1.81% (inactive) | 
14 | CCCCN1CCC(CNC(=O)c2c3n(c4ccccc24)CCCO3)CC1 | 53% (inactive) | 
15 | COc1ccc(C(CCNCc2ccccc2F)c2ccc(F)cc2)cc1 (stereo not drawn) | -16.3% (inactive) | 
16 | OC(c1ccc(Cl)cc1)c1ncc(-c2ccc(Cl)cc2)[nH]1 (stereo not drawn) | -18.9% (inactive) | 
17 | COCC(C)NS(=O)(=O)c1ccc(N2CCCCS2(=O)=O)cc1 (stereo not drawn) | -1% (inactive) | 
18 | O=C(/C=C/c1ccc([N+](=O)[O-])o1)NNC(=O)c1ccc(F)cc1 |  | 6.31 µM (active)
19 | COc1ccc(/C=C2\SC(=O)N(CCC(=O)NCCCn3ccnc3)C2=O)cc1 | 19.2% (inactive) | 
20 | O=C(Nc1cccc2cccnc12)c1cccc2c(Br)cccc12 | 8.25% (inactive) | 
21 | COc1cccc(CN2CCC(C(=O)NC(c3ccc4c(c3)OCO4)c3ccccn3)CC2)c1 (stereo not drawn) | -4.28% (inactive) | 
22 | c1ccc2c(c1)C(=NC1CCCCC1)NC2=NC1CCCCC1 |  | 28.2 µM (active)

Row | Structure (SMILES) | activity change, negative = inhibition | Potency
23 | CCOc1cc(C=C2C(=O)N(c3ccccc3)N=C2C)cc(Cl)c1OCC(=O)OC | -6.07% (inactive) | 
24 | O=C(/C=C/Sc1ncn[nH]1)c1ccc(Cl)cc1 |  | 25.1 µM (active)
25 | COC(=O)c1nc(NC(=O)c2ccccc2)n[nH]1 | -7.98% (inactive) | 
26 | Cc1ccc(C(NC(=O)C2CCN(CCOc3ccc(Cl)cc3Cl)CC2)c2ccccn2)cc1 (stereo not drawn) |  | 28.2 µM (active)
27 | CN(C)CCNC(=O)c1ccc(Cl)c2cc3ccccc3nc12 |  | 8.91 µM (active)
28 | CCOC(=O)C/C(C)=N\Nc1ccc([N+](=O)[O-])cc1[N+](=O)[O-] | 0% (inactive) | 
29 | COc1cccc(N2CCN(S(=O)(=O)c3ccc4c(c3)CCCN4C(C)=O)CC2)c1 | -1.44% (inactive) | 
30 | COC1C(CO)OC(n2cnc3c(=S)nc(N)[nH]c32)C1O (stereo not drawn) | -17% (inactive) | 
31 | COc1ccccc1CNC(=O)c1ccccc1NC(=O)c1nsc2ccccc12 | 16.5% (inactive) | 
32 | O=C(NCCc1ccccc1)C(=O)NCC(c1ccco1)S(=O)(=O)c1ccccc1 (stereo not drawn) | 4.42% (inactive) | 
33 | NC(N)=N/N=C/c1ccc(OCc2ccc(Cl)cc2Cl)cc1 |  | 22.4 µM (active)
34 | O=C(NCCCn1ccnc1)c1ccccc1F | -4.04% (inactive) | 
35 | N=C1C(c2nc3ccccc3s2)=C(O)CN1NC(=O)c1ccc([N+](=O)[O-])cc1 | -35.5% (inactive) | 
36 | COc1cccc(CNC(=O)c2cc(=O)[nH]c3ccc(S(=O)(=O)N4CCCCC4)cc23)c1 | -1.53% (inactive) | 
37 | O=C(Nc1ccc2oc(-c3ccc(O)c(Br)c3)nc2c1)c1cc2ccccc2o1 | 10.1% (inactive) | 
38 | Cc1cccc(NC(=O)CSc2nc3c(oc4ccccc43)c(=O)n2-c2ccc(F)cc2)c1 | -13.3% (inactive) | 
39 | CCCOc1ccc(/C=N/NC(=O)C2CC2)c(OCCC)c1 | -0.187% (inactive) | 
40 | CC(=O)Nc1ccc(Nc2c3ccccc3nc3ccccc23)cc1 |  | 2.51 µM (active)
41 | Cc1ccc(S(=O)(=O)N(CC(=O)N/N=C/c2ccc(F)cc2)c2cccc3cccnc23)cc1 | -22.9% (inactive) | 
42 | N#Cc1ccccc1NC(=O)COc1c(Br)cc(Br)c2cccnc12 | -35.6% (inactive) | 
43 | O=C(CCN1CCN(C/C=C/c2ccccc2)CC1)Nc1ccccc1Cl | -14.6% (inactive) | 
